Source: PubChem (several laboratories)
DUSP3 inh: blocks human VHR1 dual specificity phosphatase; P51452; recombinant VHR phosphatase, pNPP absorbance; inhibition, % at 13.3 µM; actives 0.52% (n = 290,000); in the data active means inhibition above about 50%
Target sequence (P51452 whole entry, looked up): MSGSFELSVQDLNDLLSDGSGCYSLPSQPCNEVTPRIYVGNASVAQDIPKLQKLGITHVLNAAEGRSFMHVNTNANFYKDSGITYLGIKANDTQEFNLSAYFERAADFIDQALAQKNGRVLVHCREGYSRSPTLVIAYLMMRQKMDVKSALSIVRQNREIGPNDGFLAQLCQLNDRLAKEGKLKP
Mtb FBA inh: Mtb fructose-bisphosphate aldolase inhibition | AID 588726 | purified M. tuberculosis FBA, fluorescence read-out | actives 2.3% (n = 360,000) | inhibition, % at 1 µM
Target sequence (P9WQA3 whole entry, looked up): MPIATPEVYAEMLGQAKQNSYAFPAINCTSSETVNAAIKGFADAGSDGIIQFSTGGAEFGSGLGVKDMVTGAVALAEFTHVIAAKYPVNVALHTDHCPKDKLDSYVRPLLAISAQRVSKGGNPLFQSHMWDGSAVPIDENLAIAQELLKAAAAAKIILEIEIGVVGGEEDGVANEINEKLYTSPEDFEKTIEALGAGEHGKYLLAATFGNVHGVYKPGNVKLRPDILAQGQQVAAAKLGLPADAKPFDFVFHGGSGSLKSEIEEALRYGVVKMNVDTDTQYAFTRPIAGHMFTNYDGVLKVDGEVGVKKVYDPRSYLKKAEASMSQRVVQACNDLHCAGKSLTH
GDH-TPI counter-1: GDH-TPI coupled enzyme inhibition counter-screen | inhibition, % at 4.8 µM | GDH-TPI coupled enzyme counterscreen, NADH absorbance | AID 588335 | actives 1.2% (n = 360,000); in the data active means inhibition above about 30%
Mtb hypoxia inh: Mtb hypoxia fluorescent reporter inhibition | M. tuberculosis hypoxia-regulated fluorescent reporter, fluorescence | actives 0.1% (n = 300,000) | fluorescence inhibition, % (test concentration not listed); in the data active means fluorescence inhibition mostly above about 23%, no sharp cut-off; inactive means mostly below about 17%
Mtb bLac sens: beta-lactam sensitization of Mtb H37Rv. M. tuberculosis H37Rv growth with meropenem, percent inhibition. inhibition, % at 25 µM. actives 0.27% (n = 330,000). AID 434955; call rule not given here;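 further: growth measured after seven days incubation then overnight dye step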
Mtb FBA inh conf: confirmation of M. tuberculosis fructose-bisphosphate aldolase inhibitors; inhibition, % at 1 µM; purified M. tuberculosis FBA, fluorescence read-out; AID 651616; actives 78% (n = 5,600); shares compounds with Mtb FBA inh
GDH-TPI counter-2: inhibits GDH-TPI coupling enzymes, flagging Mtb FBA hits | shares compounds with Mtb FBA inh | GDH-TPI coupled enzyme counterscreen, fluorescence | inhibition, % at 1 µM | actives 81% (n = 5,600); in the data active means inhibition above about 10%
Each line names hits and unclear results; the compound was inactive in the other large screens (follow-up assays come after a bar, where shown). Hits are enriched below; roughly 3.6% of the tested compounds scored in any of these assays. Unless noted, no stated cut-off is given here; in the data, active means inhibition above about 27%; inactive means the rest.

COc1cc(C(=O)Nc2ccc(-c3nnc(-c4ccco4)o3)cc2)cc(OC)c1OC	none
Cc1[nH]c(C(=O)N/N=C/c2ccc(N(C)C)cc2)c(C)c1C(=O)N/N=C/c1ccc(N(C)C)cc1	Mtb FBA inh 27.6, GDH-TPI counter-1 45.5 (no result: Mtb hypoxia inh) | Mtb FBA inh conf 59.9 | GDH-TPI counter-2 43.8
COCCCNC(=O)Cc1c(C)c2c(cc(C)c3c(C(C)(C)C)coc32)oc1=O	Mtb FBA inh 36 | Mtb FBA inh conf 62 | GDH-TPI counter-2 54
C=C(C)C1CC=C(C)C(=NNC(=O)c2ccc(NC(=O)CC)cc2)C1 (stereo not given)	none (no result: DUSP3 inh, Mtb FBA inh, GDH-TPI counter-1, Mtb bLac sens)
O=C(NN=Cc1ccc(N2CCCCC2)o1)c1ccccc1[N+](=O)[O-]	none (no result: DUSP3 inh, Mtb FBA inh, GDH-TPI counter-1, Mtb bLac sens)
Cc1c(C)c2ccc(OCC(=O)NC3CCN(Cc4ccccc4)CC3)c(C)c2oc1=O	Mtb FBA inh 38 | Mtb FBA inh conf 60 | GDH-TPI counter-2 48
CCSc1nnc(-c2ccc(S(=O)(=O)N3CCCC3)cc2)n1C	Mtb FBA inh 33 | Mtb FBA inh conf inactive | GDH-TPI counter-2 inactive
CC1(C)Oc2ccc3ccc(=O)oc3c2[C@@H](O)[C@H]1O	Mtb FBA inh 69 (no result: DUSP3 inh) | Mtb FBA inh conf 64 | GDH-TPI counter-2 66
CCCc1cc(=O)oc2cc(OCC(=O)N3CCN(Cc4ccc5c(c4)OCO5)CC3)ccc12	none
Cc1ccc(S(=O)(=O)Nc2ccc(Nc3nccn4c(-c5ccccc5Oc5ccccc5)cnc34)cc2)cc1	none (no result: DUSP3 inh, Mtb hypoxia inh, Mtb bLac sens)
NC(=S)NN=C1c2ccccc2-c2c(C(=O)O)cccc21	none (no result: DUSP3 inh, Mtb FBA inh, GDH-TPI counter-1, Mtb bLac sens)
CC1Oc2ccccc2C=C1C1C(=C(O)c2ccccc2)C(=O)C(=O)N1CCCN(C)C (stereo not given)	none (no result: DUSP3 inh, Mtb FBA inh, GDH-TPI counter-1, Mtb bLac sens)
CCN(CC)C(=O)CN1C(=O)c2cccc3cccc(c23)C1=O	Mtb FBA inh 38.3 | Mtb FBA inh conf 130.0 | GDH-TPI counter-2 87.8
O=C(Nc1cccnc1)C1Cc2c(-c3ccc4c(c3)OCO4)ccnc2O1 (stereo not given)	Mtb FBA inh 54.4 (no result: DUSP3 inh, Mtb hypoxia inh, Mtb bLac sens) | Mtb FBA inh conf active | GDH-TPI counter-2 162.4
CN1CCCC1CCNC(=O)c1cccc2c1C(=O)c1ccc(N3CCCC3)cc1S2(=O)=O (stereo not given)	none (no result: DUSP3 inh, Mtb FBA inh, GDH-TPI counter-1, Mtb bLac sens)
COc1cc(C=NN2CCN(c3ccccc3OC)CC2)ccc1OC(C)=O	none (no result: DUSP3 inh, Mtb FBA inh, GDH-TPI counter-1, Mtb bLac sens)
CCCN(CCC)CCNC(=O)c1cc2c(-c3ccc(Cl)cc3)nn(C)c2s1	Mtb FBA inh 50 | Mtb FBA inh conf 163 | GDH-TPI counter-2 120
COc1ccc2nc3oc(C(=O)NCc4cccs4)cc3cc2c1	Mtb FBA inh 32 (no result: Mtb hypoxia inh) | Mtb FBA inh conf inactive | GDH-TPI counter-2 inactive
CC1CCCN(S(=O)(=O)c2ccc3c(c2)c(=O)nc2ccccn23)C1 (stereo not given)	Mtb FBA inh 66 | Mtb FBA inh conf 89 | GDH-TPI counter-2 65
CCOc1ccc(-c2c(C(=O)NN=Cc3ccc(C)o3)nnn2-c2nonc2N)cc1	none (no result: DUSP3 inh, Mtb FBA inh, GDH-TPI counter-1, Mtb bLac sens)
CN(C)CCCNC(=O)C(=NO)c1ccccc1	none (no result: DUSP3 inh, Mtb FBA inh, GDH-TPI counter-1, Mtb bLac sens)
CC1(C)CC(=O)C2=C(C1)Nc1ccccc1NC2c1cccc(F)c1 (stereo not given)	none
O=C(O)c1cc2cc(OCc3ccccc3)ccc2[nH]1	Mtb FBA inh 38.6 | Mtb FBA inh conf 129.3 | GDH-TPI counter-2 97.4
CC1CCCCN1Cc1c(O)ccc2c(=O)c(-c3ccc(Br)cc3)coc12 (stereo not given)	Mtb FBA inh 42 (no result: Mtb bLac sens) | Mtb FBA inh conf active | GDH-TPI counter-2 164
CCCCNC(=O)c1cc2cc(OC)ccc2[nH]1	Mtb FBA inh 48.6 | Mtb FBA inh conf inactive | GDH-TPI counter-2 inactive
Nn1cnnc1NN=Cc1ccc(F)cc1	none (no result: DUSP3 inh, Mtb FBA inh, GDH-TPI counter-1, Mtb bLac sens)
COc1ccc(-c2[nH]c(-c3cc(OC)c4c(c3)OCO4)nc2-c2ccccc2)cc1	Mtb FBA inh 61 | Mtb FBA inh conf active | GDH-TPI counter-2 active
CCOc1cc(C2Nc3ccccc3NC3=C2C(=O)CC(C)(C)C3)ccc1O (stereo not given)	none
CCOC(=O)C1=C(C)NC(C)=C(C(=O)OCC)C1c1cn(-c2ccccc2)nc1-c1ccco1	Mtb FBA inh 60.9 (no result: Mtb hypoxia inh) | Mtb FBA inh conf inactive | GDH-TPI counter-2 inactive
COc1ccc(-c2cc(C(=O)O)c3sc(N4CCCCC4)nc3n2)cc1OC	Mtb FBA inh 94 | Mtb FBA inh conf 109 | GDH-TPI counter-2 67
CCCc1cc(=O)oc2cc(C)cc(OCC(=O)N3CCC(C(=O)O)CC3)c12	Mtb FBA inh 97 (no result: Mtb hypoxia inh) | Mtb FBA inh conf 73 | GDH-TPI counter-2 65
OCC(O)C(O)C(OC1OC(CO)C(O)C(O)C1O)C(O)CO (stereo not given)	none (no result: DUSP3 inh, Mtb FBA inh, GDH-TPI counter-1, Mtb bLac sens)
COC(=O)C1C2CC3c4[nH]c5cc(OC)ccc5c4CCN3CC2CC(OC(=O)C=Cc2cc(OC)c(OC)c(OC)c2)C1OC (stereo not given)	none (no result: DUSP3 inh, Mtb FBA inh, GDH-TPI counter-1, Mtb bLac sens)
Cc1c(OC(C)C(=O)NCc2cccnc2)ccc2c3c(c(=O)oc12)CCCC3 (stereo not given)	Mtb FBA inh 61 (no result: Mtb hypoxia inh) | Mtb FBA inh conf active | GDH-TPI counter-2 active
Oc1oc(-c2ccccc2)nc1C=Nc1nccs1	none (no result: DUSP3 inh, Mtb FBA inh, GDH-TPI counter-1, Mtb bLac sens)
CN(C)CCCOc1ccc(-c2cccc3nncn23)cn1	Mtb FBA inh 43 (no result: DUSP3 inh, Mtb hypoxia inh, Mtb bLac sens) | Mtb FBA inh conf 146 | GDH-TPI counter-2 120
O=C(COc1ccc2ccc(=O)oc2c1)NC1CCCCC1	Mtb FBA inh 32, GDH-TPI counter-1 32 (no result: DUSP3 inh) | Mtb FBA inh conf 105 | GDH-TPI counter-2 74
CCCCC1CN=C(N)N1CCCC (stereo not given)	none (no result: DUSP3 inh, Mtb FBA inh, GDH-TPI counter-1, Mtb bLac sens)
CCOC(=O)Cc1cc(=O)n2[nH]c(C)c(-c3ccccc3)c2n1	Mtb FBA inh 39 (no result: Mtb hypoxia inh) | Mtb FBA inh conf 96 | GDH-TPI counter-2 77
COc1ccc(-c2cc3nc(-c4ccccc4)cc(N4CCCC(O)C4)n3n2)cc1 (stereo not given)	Mtb FBA inh 79.0 | Mtb FBA inh conf inactive | GDH-TPI counter-2 inactive
COc1ccc2[nH]c(C(=O)NCCc3ccccc3)cc2c1	Mtb FBA inh 48.2 | Mtb FBA inh conf inactive | GDH-TPI counter-2 inactive
COC(=O)C(C)C1C[C@]1(C)C(NC(=O)OCc1ccccc1)c1ccccc1 (stereo not given in full)	none (no result: DUSP3 inh, Mtb FBA inh, GDH-TPI counter-1, Mtb bLac sens)
Cc1[nH]c2ccccc2c1C=NNC(=O)c1cc(C(C)C)[nH]n1	none (no result: DUSP3 inh, Mtb FBA inh, GDH-TPI counter-1, Mtb bLac sens)
COCCCNC(=S)NN=Cc1ccc(OC)cc1	none (no result: DUSP3 inh, Mtb FBA inh, GDH-TPI counter-1, Mtb bLac sens)
COc1ccc(-c2cc3nc(-c4ccccc4)cc(N4CCN(C(C)=O)CC4)n3n2)cc1	Mtb FBA inh 69.7 (no result: DUSP3 inh, Mtb hypoxia inh, Mtb bLac sens) | Mtb FBA inh conf inactive | GDH-TPI counter-2 inactive
COc1cc(-c2nnc(-c3cccs3)o2)cc(OC)c1OC	none (no result: Mtb hypoxia inh)
O=S(=O)(O)c1cc(O)c2ccc(Nc3ccccc3)cc2c1	Mtb FBA inh 35 (no result: DUSP3 inh, Mtb bLac sens) | Mtb FBA inh conf inactive | GDH-TPI counter-2 inactive
O=C(Nc1ccccc1)ON=Cc1ccc(F)cc1	none (no result: DUSP3 inh, Mtb FBA inh, GDH-TPI counter-1, Mtb bLac sens)
COc1ccc2cc(C(=O)C3CCCN(Cc4cnc(C)s4)C3)ccc2c1 (stereo not given)	Mtb FBA inh 40.8 | Mtb FBA inh conf active | GDH-TPI counter-2 active
COc1ccc(-c2cc3nc(-c4ccccc4)cc(N4CCN(C(=O)c5ccccc5)CC4)n3n2)cc1	none (no result: DUSP3 inh, Mtb hypoxia inh, Mtb bLac sens)
N#C/C(=C\c1cccs1)Sc1nc2ccccc2s1	Mtb FBA inh 101 (no result: Mtb hypoxia inh) | Mtb FBA inh conf inactive | GDH-TPI counter-2 inactive
CCOC(=O)CNc1c(-c2ccc(O)cc2)nc2ccc(Cl)cn12	none
CCOc1ccc(-c2nnc(-c3cccs3)o2)cc1	Mtb FBA inh 75 | Mtb FBA inh conf 54 | GDH-TPI counter-2 46
CCSc1nnc(-c2ccc(S(=O)(=O)N3CCOCC3)cc2)n1C	Mtb FBA inh 30 | Mtb FBA inh conf active | GDH-TPI counter-2 active
c1cn2cc(-c3ccc(CN4CCOCC4)cc3)ccc2n1	none (no result: DUSP3 inh, Mtb hypoxia inh, Mtb bLac sens)
